Values joined by “and” are separate entries in the source; they are usually repeats but may differ in a detail not shown here. Equal values may be shown once. Records with an inconclusive call do not appear. Active and inactive are the calls of the source. The calls were made as follows: active = hit-call score of the fitted dose curve at least 0.9, where 1 is the maximum; inconclusive = response in the unintended direction; inactive = score below 0.9.
How the values were obtained:
[1] = ATG_XTT_Cytotoxicity: Cytotoxicity Assessment in the Attagene TRANS-FACTORIAL HepG2 Assay (AID 2283584)
How it was run: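 HepG2 cells transiently transfected with GAL4-UAS multiple reporter units, dosed 24 h; cytotoxicity read by XTT as loss of signal versus DMSO baseline.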

[2] = TOX21_p53_BLA_p2_viability: Viability Assessment in the Tox21 HCT-116 p53 Agonism Beta-lactamase Assay, Phase 2 (AID 2283591);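 also: compound exposure lasted 16 h at 37 °C; actives lower the ATP signal meaning cytotoxicity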
How it was run: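 HCT116 p53-bla cells, 4000/well, dosed after 5 h plating (217-fold dilution of DMSO stocks) and incubated 16 h at 37C. Viability taken as cellular ATP by CellTiter-Glo luminescence after 30 min RT; signal loss marks cytotoxicity.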

[3] = molecular target: Cellular tumor antigen p53 (Homo sapiens) (UniProt P04637); assay: TOX21_p53_BLA_p2_ratio: Tox21 HCT-116 p53 Agonism Beta-lactamase Assay, Ratio, Phase 2 (AID 2283592)
How it was run: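 HCT-116 cells with p53-responsive beta-lactamase reporter, 4000 cells/well, preincubated 5 h, then compound in DMSO (217-fold dilution) for 16 h at 37C. CCF4-AM substrate 2 h at room temperature; 460/530 nm emission ratio fitted upward versus DMSO.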

[4] = TOX21_p53_BLA_p3_viability: Viability Assessment in the Tox21 HCT-116 p53 Agonism Beta-lactamase Assay, Phase 3 (AID 2283593);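 also: cells exposed to compound for 16 h before reading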
How it was run: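 HCT116 cells, 4000/well, dosed 5 h after plating by pin transfer (217-fold dilution from DMSO stock) and incubated 16 h at 37C, 5% CO2. Viability read as ATP luminescence with CellTiter-Glo after 30 min at room temperature.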

[5] = TOX21_p53_BLA_p5_viability: Viability Assessment in the Tox21 HCT-116 p53 Agonism Beta-lactamase Assay, Phase 5 (AID 2283600)
How it was run: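 HCT-116 p53 beta-lactamase reporter cells, 4000/well, were exposed to compound (pin transfer, 217-fold dilution) for 16 hours at 37C. Cellular ATP was read by CellTiter-Glo luminescence after 30 min at room temperature.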

[6] = molecular target: Cellular tumor antigen p53 (Homo sapiens) (UniProt P04637); assay: TOX21_p53_BLA_p3_ratio: Tox21 HCT-116 p53 Agonism Beta-lactamase Assay, Ratio, Phase 3 (AID 2283596)
How it was run: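 HCT116 p53-bla cells (4000/well) given compound in DMSO (217-fold dilution) after 5 h, incubated 16 h at 37C. CCF4-AM substrate 2 h at room temperature; 460/530 nm emission ratio, gain fitted against DMSO.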

[7] = TOX21_p53_BLA_p4_viability: Viability Assessment in the Tox21 HCT-116 p53 Agonism Beta-lactamase Assay, Phase 4 (AID 2283597);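 also: hits lower the luminescence signal meaning cytotoxicity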
How it was run: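 HCT-116 p53-bla cells, 4000/well, dosed after 5 h attachment and incubated 16 h at 37 °C, 5% CO2. Viability from CellTiter-Glo ATP luminescence after 30 min at room temperature, taken after the beta-lactamase read; loss of signal indicates cytotoxicity.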

[8] = molecular target: Cellular tumor antigen p53 (Homo sapiens) (UniProt P04637); assay: TOX21_p53_BLA_p5_ratio: Tox21 HCT-116 p53 Agonism Beta-lactamase Assay, Ratio, Phase 5 (AID 2283599)
How it was run: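 HCT-116 p53-bla cells (4000/well) plated 5 h, dosed with compound (217-fold DMSO dilution) for 16 h at 37 C; CCF4-AM substrate 2 h at room temperature. Activity is the 460/530 nm emission ratio (405 nm excitation), fitted in gain-of-signal direction versus DMSO.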

[9] = molecular target: Cellular tumor antigen p53 (Homo sapiens) (UniProt P04637); assay: TOX21_p53_BLA_p4_ratio: Tox21 HCT-116 p53 Agonism Beta-lactamase Assay, Ratio, Phase 4 (AID 2283601)
How it was run: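 HCT-116 p53 beta-lactamase reporter cells (4000/well) preincubated 5 h, then compound (217-fold dilution of DMSO stock) for 16 h at 37C. CCF4-AM substrate added 2 h at room temperature; 460/530 nm emission ratio fitted upward versus DMSO.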

Measured: AC50

Sequence of Cellular tumor antigen p53 (Homo sapiens) (P04637 whole entry, looked up): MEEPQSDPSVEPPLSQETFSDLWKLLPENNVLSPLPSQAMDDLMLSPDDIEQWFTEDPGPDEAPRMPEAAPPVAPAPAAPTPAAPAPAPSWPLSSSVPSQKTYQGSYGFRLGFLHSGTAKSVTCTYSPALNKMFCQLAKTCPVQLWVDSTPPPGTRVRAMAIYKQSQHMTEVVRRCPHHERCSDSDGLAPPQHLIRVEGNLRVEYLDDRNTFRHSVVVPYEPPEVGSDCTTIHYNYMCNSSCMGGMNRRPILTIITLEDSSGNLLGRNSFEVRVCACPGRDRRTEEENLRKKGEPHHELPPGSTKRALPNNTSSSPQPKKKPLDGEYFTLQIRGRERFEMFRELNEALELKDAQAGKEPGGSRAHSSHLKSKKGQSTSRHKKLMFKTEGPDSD

CCOC(=O)CCc1ccccc1
inactive: [1] | [2] | [3] | [4] | [5]

Cc1[nH]c(=O)c(C#N)cc1-c1ccncc1
inactive: [1] | [2] | [3] | [4] | [6] | [7] | [8] | [5] | [9]

CC(=O)c1ccccn1
inactive: [1] | [2] | [3] | [6] | [7] | [8] | [5]

CCCCCCOC(=O)CCC
inactive: [1] | [2] | [3] | [4] | [6] | [7] | [8] | [9]

CCCCCCCCc1ccc(S(=O)(=O)O)cc1
active: [7] 33.7 µM
inactive: [1] | [2] | [3] | [4] | [6] | [5] | [9]

NCCNc1cccc2ccccc12
inactive: [1] | [2] | [3] | [4] | [6] | [7] | [5] | [9]

OCc1cccc(Oc2ccccc2)c1
inactive: [1] | [2] | [3] | [4] | [6] | [7] | [5] | [9]

CCc1cc(Cc2cc(CC)cc(C(C)(C)C)c2O)c(O)c(C(C)(C)C)c1
active: [2] 4.87 µM | [3] 14.9 µM | [4] 16.1 µM | [6] 32.6 µM | [7] 5.48 µM | [5] 20.1 µM | [9] 10.8 µM
inactive: [1]

CCCCCC(C=O)=Cc1ccccc1
inactive: [1] | [2] | [3] | [4] | [6] | [7] | [8] | [9]

COc1cc([C@@H]2c3cc4c(cc3[C@@H](O[C@@H]3O[C@@H]5CO[C@@H](C)O[C@H]5[C@H](O)[C@H]3O)[C@H]3COC(=O)[C@H]23)OCO4)cc(OC)c1O
inactive: [1] | [2] | [4] | [7] | [5]
active: [3] 1.36 µM and 3.57 µM | [6] 852 nM and 3.18 µM | [8] 2.56 µM and 4.83 µM | [9] 6.18 µM and 1.98 µM
